Results published in PubChem BioAssay.

Test system: XIP peptide (Xip251-270)
Assay: compounds binding XIP fragment 251-270 – biochemical, small-molecule microarray, fluorescence 635/667 nm, 0.5 µg/mL protein, primary screen (AID 1183)
Conditions: fluorescence 635 nm, higher = more signal
Molecule `Cn1cccc1C(O)C1C=CC2C(=O)NC(=O)C2N1Nc1ccccn1` (centres undefined) has a composite z-score of 0.916.
In the case of `CCCC[C@H]1OB(O)C[C@H]2C1=C(C)C[C@H]1C(=O)N(C)C(=O)[C@H]12`, the composite z-score is reported as 0.608.
With `Cc1ccc(S[C@]2(C(=O)NCC(F)(F)F)CC(=O)N(Cc3ccccc3Cl)[C@@H]2c2ccc(CO)cc2I)cc1` the composite z-score was 0.426.
In the case of `CC(C)NC(=O)[C@@H]1c2ccccc2C(=O)N(CC23CC4CC(CC(C4)C2)C3)[C@H]1c1ccc(CO)cc1`, the composite z-score is reported as 0.661.
Work on `CCc1cccc(NC(=O)O[C@H]2[C@H](OC(=O)Nc3ccc4c(c3)OCO4)[C@@H](OC(=O)Nc3ccc4c(c3)OCO4)[C@@H](OC)O[C@@H]2CO)c1` yielded a composite z-score of -0.0177.
For `CC(C)OC(=O)C=C1C[C@@H](c2ccc(C#N)cc2)O[C@@H](c2ccc(C#N)cc2)O1`, the composite z-score was 0.865.
With `COC(=O)C1=CCC(c2cccc(Cl)c2)O1` (centres undefined) the composite z-score was 0.45.
Molecule `CCCC[C@@H](O)C1=C(C)C[C@H]2C(=O)N(Cc3ccccc3)C(=O)[C@H]2[C@H]1CO` has a composite z-score of 0.576.

Test system: not listed separately
Assay: blood-stage malaria parasite viability loss – strain 3D7, DAPI fluorescence, 100 nL, primary screen (AID 1184);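 further: parasites grown inside human red blood cells in medium with human serum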
Conditions: P. falciparum 3D7 growth, 3 d, higher = more signal
`CC(C)c1ccc(NN2C(C(O)c3ccc4c(c3)OCO4)C=CC3C(=O)N(c4ccccc4)C(=O)C32)cc1` (centres undefined) gave a z-score of -0.121.
Molecule `CN1C(=O)[C@@]2(CCC(=O)OC(C)(C)C)N=C(c3ccc(OCCCO)cc3)O[C@H]2c2ccccc21` has a z-score of -2.1.
For `COC(=O)[C@@]1(Cc2ccc(F)cc2)[C@@H]2C(=CC(=O)[C@H]2CC(=O)C(=O)N(C)C)CN1C(=O)c1ccccc1`, the z-score was -1.35.
`O=C(CS)NCCCCCNC(=O)[C@H]1C[C@H]2C(=O)N3CCC[C@H]3C(=O)N2[C@H]1c1cccc(OCCO)c1` showed a z-score of -0.718.
`C=CCOC(=O)[C@H]1[C@@H]2C(=O)O[C@@H](c3ccccc3)[C@@H](c3ccccc3)N2[C@@H](c2ccc(OCCOC(=O)[C@H]3C[C@H]4C(=O)N[C@@H](Cc5ccccc5)C(=O)N4[C@H]3c3ccc(O)cc3)cc2)[C@]12C(=O)Nc1ccccc12` showed a z-score of -1.62.
Work on `COc1ccc([Si](C)(C)[C@@H]2[C@@H](CCO)O[C@]3(C(=O)N(Cc4ccc(NC(C)=O)cc4)c4ccccc43)[C@H]2C)cc1` yielded a z-score of -2.92.
`CCCCCN1CC=CC23O[C@@H]4C=CCOC(=O)[C@@H]4[C@H]2C(=O)N(CCCCCCO)[C@@H]3C1=O` (some centres undefined) gave a z-score of -0.658.
`COC(=O)C1(C)C=C2C(=C(c3ccccc3)C(=O)C2C)CN1` (centres undefined) showed a z-score of -0.0619.
With `CC(C)N1CC=CC23O[C@@H]4C=CCCOC(=O)C4[C@H]2C(=O)N(CCCCCCO)[C@@H]3C1=O` (some centres undefined) the z-score was 0.0012.
`COc1ccc([Si](C)(C)[C@H]2[C@H](CCO)O[C@@]3(C(=O)N(Cc4cccc(NC(=O)[C@H](C)O)c4)c4ccccc43)[C@@H]2C)cc1` showed a z-score of -2.74.
For `COc1ccc(CCNC(=O)[C@@H]2c3ccccc3C(=O)N(c3ccc(C)cn3)[C@H]2c2ccc(CO)cc2)cc1`, the z-score was -0.183.
With `C=CCNC(=O)[C@H]1[C@@H]2C(=O)O[C@@H](c3ccccc3)[C@@H](c3ccccc3)N2[C@@H](c2ccc(O)cc2)[C@]12C(=O)N(C(=O)OCCOC)c1ccc(C#CC3=CCCCC3)cc12` the z-score was -0.919.
Work on `[N-]=[N+]=NCc1ccccc1[C@@H]1OC(c2ccc(OCCCO)cc2)=N[C@]1(Cc1ccccc1)C(=O)N1CCOCC1` yielded a z-score of -2.33.
Work on `CC(C)C[C@@H]1NC(=O)[C@H]2C[C@@H](C(=O)NCCCCCCN(C)C)[C@@H](c3cccc(OCCO)c3)N2C1=O` yielded a z-score of 0.063.
`C=C(/C(=C/C[C@@H](OC(=O)c1ccncc1)c1ccc(OCCO)cc1)c1cnc2ccccc2c1)C(C)C` gave a z-score of -2.84.
Molecule `CS(=O)(=O)CCOC(=O)C1=CC(CCCO)=CC(c2cccs2)N(Cc2cccc(OC(F)(F)F)c2)C=C1C(=O)OCCS(C)(=O)=O` (centres undefined) has a z-score of -2.99.
`COCCCNC(=O)[C@]1(CCC(=O)OC(C)(C)C)N=C(c2ccc(OCCCO)cc2)O[C@@H]1c1ccccc1N=[N+]=[N-]` gave a z-score of -1.75.
`Cc1ccc(C2CC=C(C(=O)O)CN2S(=O)(=O)c2ccc(C)cc2)cc1` (centres undefined) showed a z-score of -1.2.
For `O=C1O[C@@H](c2ccccc2)[C@@H](c2ccccc2)N2[C@@H](c3ccc(OCCO)cc3)[C@]3(C(=O)Nc4ccccc43)[C@@H](C(=O)N3CCN(c4ncccn4)CC3)[C@H]12`, the z-score was -2.11.
Molecule `COCCOC(=O)N1C(=O)[C@@]2(c3cc(C#CCNC(N)=O)ccc31)[C@H](c1ccccc1OCCO)N1[C@H](c3ccccc3)[C@H](c3ccccc3)OC(=O)[C@H]1[C@@H]2C(=O)N1CCN(c2ncccn2)CC1` has a z-score of -2.09.
`COCCOC(=O)N1C(=O)[C@@]2(c3cc(C#Cc4ccc(OC)cc4)ccc31)[C@H](C(=O)N1CCN(c3ncccn3)CC1)[C@H]1C(=O)O[C@H](c3ccccc3)[C@H](c3ccccc3)N1[C@@H]2c1ccc(OCCO)cc1` gave a z-score of -1.49.
